Only some compounds are listed: those with a hit (about 2.7% of all), similar ones and a draw of the others.
FAS-TE inh = FAS thioesterase domain inhibitors, primary screen, biochemical, fluorescence intensity, uHTS. inhibition, % at 15 µM. recombinant FAS-TE, OMFH fluorogenic substrate, fluorescence endpoint. Fatty acid synthase (Homo sapiens), P49327. actives 0.67% (n = 360,000). AID 602261, 2012;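 active means compounds whose normalised, plate-corrected inhibition of enzyme fluorescence in the single-dose primary screen is 50% or more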;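 further: 0% = DMSO with enzyme and 100% = substrate without enzyme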
Neddylation inh = inhibitors of cullin neddylation, primary screen, biochemical, TR-FRET, uHTS, NAE and Ubc12 | actives 0.58% (n = 360,000) | calls only at 25 µM | AID 651699, 2012; in the data active means inhibition above about 36%
PfG6PD inh = PfG6PD enzyme inhibitors, primary screen, biochemical, fluorescence intensity, uHTS; PfGluPho enzyme, NADPH resazurin-diaphorase fluorescence; actives 0.78% (n = 350,000); inhibition, % at 20 µM; glucose-6-phosphate dehydrogenase-6-phosphogluconolactonase (Plasmodium falciparum 3D7);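 active means inhibition reaching at least a set limit at 20 µM in the primary screen, cut at about 59% in these data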;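 further: 0% = DMSO wells with substrate and 100% = DMSO wells lacking glucose-6-phosphate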
KLK7 zymogen act = proKLK7 zymogen activators, primary screen, biochemical, fluorescence intensity; activation, % at 7 µM; AID 652039, 2013; Kallikrein-7 (Homo sapiens), P49862; purified proKLK7, EDANS-DABCYL substrate fluorescence; 100% is mature enzyme control, 0% vehicle; actives 0.9% (n = 370,000);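 active means activation above the mean of all tested compounds plus 3 SD, computed per campaign excluding outliers beyond control limits, cut at about 13% in these data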
proKLK7 act conf = proKLK7 zymogen activators, confirmation, biochemical, fluorescence intensity, triplicate. shares compounds with KLK7 zymogen act. purified proKLK7, EDANS-DABCYL substrate fluorescence; scaled: vehicle 0, mature enzyme 100. activation, % at 7 µM. actives 68% (n = 3,200);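 active means activation, as change over the incubation, above the mean of all tested compounds plus 3 SD, cut at about 13% in these data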
EDANS-DABCYL int = EDANS-DABCYL substrate optical interference, artefact control for kallikrein-7 zymogen activator project, biochemical, fluorescence intensity, high throughput; shares compounds with KLK7 zymogen act; no enzyme, 4 h; solvent 0%, active enzyme control 100%; activation, % at 7 µM; actives 80% (n = 3,200); AID 686952, 2013;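 active means activation above the all-compound mean plus 3 SD, ignoring values outside control-based bounds, cut at about 4.8% in these data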;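 further: value is the 4 h activation minus the activation read at time zero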
K7 EDANS ctr = counter-screen for kallikrein-7 activators: EDANS-DABCYL interference, dose response. EC50, µM. shares compounds with KLK7 zymogen act. EDANS-DABCYL peptide fluorescence interference, no enzyme. AID 720493. actives 20% (n = 250);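 active means compounds that raise the fluorescence signal in this interference counterscreen, with EC50 at or below 10 µM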;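 further: intact quenched peptide substrate alone read at 355 nm excitation and 520 nm emission; signal is fluorescence gain from T0 to T4 after four hours at room temperature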
The depositor's hits bear a star; i = inactive; / = no result shown.

SMILES | FAS-TE inh | Neddylation inh | PfG6PD inh | KLK7 zymogen act | proKLK7 act conf | EDANS-DABCYL int | others
Cc1cccn2c(=O)c(/C=C(\C#N)C(=O)NCc3ccco3)c(N3CCCC(C)C3)nc12 (stereo unspecified) | 41 | i | 0 | 0 | / | /
CCC(CC)COC(=O)C1=C(C)NC(=O)NC1c1cc(OC)ccc1OC (stereo unspecified) | 2 | i | 10 | 52* | 1 | 2
CC(COc1ccc(C(F)(F)F)cc1)CN1CCC(C(O)(c2ccccc2)c2ccccc2)CC1 (stereo unspecified) | / | / | / | 0 | / | /
Cc1ccc(NC(=O)C2=C(O)c3ccccc3N(C)S2(=O)=O)cc1 | -2 | i | -24 | 51* | 6 | 9.3*
C/C(CCc1ccco1)=N\NC(=O)CNc1cccc2ccccc12 | 2 | i | 0 | 33* | 8 | 6.1*
Nc1cccc2c1C(=O)N(C(=O)/C=C/c1cccc(Br)c1)C2=O | 4 | / | 32 | 7 | / | /
COc1ccc(NC(=O)c2ccc(S(=O)(=O)N3CC(C)CC(C)C3)cc2)cc1S(N)(=O)=O (stereo unspecified) | -5 | / | 7 | 18* | 24* | 14* | K7 EDANS ctr=i
Cc1oc2c(C)c3oc(=O)c(CCC(=O)NCCCCCC(=O)O)c(C)c3cc2c1C | -11 | / | -13 | 21* | 14* | 9.3* | K7 EDANS ctr=>69
CC(C)CNC(=O)OCc1cn(Cc2ccccc2Cl)nn1 | / | / | / | 0 | / | /
CC(C)C1NC(C(=O)O)Cc2c1[nH]c1ccccc21 (stereo unspecified) | -2 | / | 0 | 30* | 56* | 49*
CC(=O)N(C(C)=O)c1ncc2c([nH]c3ccccc32)c1C#N | -5 | / | -5 | 19* | 25* | 25*
COc1cc2c(cc1OC)CC(=O)N(C)CC2 | -10 | i | -16 | 1 | / | /
CCOC(=O)C1CCCN(C(=O)c2cc(-c3ccco3)nc3ccccc23)C1 (stereo unspecified) | -5 | i | 35 | 31* | 31* | 34*
CCNC(=S)NNC(=O)c1cc(-c2cccc(OCC)c2)nc2ccccc12 | 6 | i | 2 | -1 | / | /
CCOC(=O)c1ccc(Nc2ncnc3ccc(C)cc23)cc1 | -4 | / | -3 | 1 | / | /
CC(=O)N=c1c(C#N)cc2c(=O)n3ccccc3nc2n1CCCOC(C)C | 13 | / | 44 | 35* | -6 | -2
O=c1cc(CN2CCCCC2)c2ccccc2o1 | -1 | i | / | 1 | / | /
Cc1c(Cc2ccccc2)c(=O)oc2c(CN(C)C)c(O)c(Cl)cc12 | -4 | i | 8 | 48* | 68* | 67*
CCOC(=O)[C@@]12CN(C(=O)OC(C)(C)C)CC=C1N(Cc1ccc(OC)cc1)C(=O)[C@H]2CC(=O)N1CCCCC1 | / | / | / | 0 | / | /
NC(=O)NN=C1CCN2CCCc3cccc1c32 | -7 | / | 11 | 30* | 51* | 55*
COc1cc2cc(CN(CCCN3CCOCC3)Cc3nnnn3Cc3ccccc3)c(=O)[nH]c2cc1OC | -1 | / | 0 | 15* | -12 | -8
Cc1ccc(Sc2cc(NCCCO)c([N+](=O)[O-])c3nonc23)cc1 | 26 | i | 11 | 0 | / | /
COc1ccccc1C(=O)N1CCCC(c2nc(-c3cccs3)no2)C1 (stereo unspecified) | / | / | / | 0 | / | /
COc1ccc(NC(=O)COC(=O)c2c(NC(C)=O)sc(C)c2C)cc1 | 1 | i | -5 | 26* | -1 | -1
COC(=O)[C@@H]1C[C@@]2(c3ccccc3)c3ccccc3N(S(=O)(=O)c3ccccc3)[C@H]2N1C(=O)CNC1CCCCC1 | / | / | / | 0 | / | /
SMILES | FAS-TE inh | Neddylation inh | PfG6PD inh | KLK7 zymogen act | proKLK7 act conf | EDANS-DABCYL int | others
CCc1cc(=O)oc2c(CNCc3ccccc3F)c(O)c(Cl)cc12 | 1 | / | 8 | 36* | 61* | 66*
CCOC(=O)c1c(C)oc2cc(Cl)c(O)c(CN(C)C)c12 | -6 | i | 16 | 1 | / | /
Cc1cc(=O)oc2c(CN3CCCCC3)c(O)c(Cl)cc12 | -4 | / | -5 | 61* | 61* | 60*
CCc1ccc(C(O)c2ncc(-c3cccc(F)c3)[nH]2)cc1 (stereo unspecified) | 3 | i | / | 0 | / | /
CC(C)c1ccc(Nc2n[nH]c(=S)s2)cc1 | -4 | i | / | -1 | / | /
O=C(CSc1nnc(Cc2cccs2)n1-c1ccc(Cl)cc1)Nc1ccc(OCc2ccccc2)cc1 | / | / | / | 0 | / | /
C=CCN(C(=O)c1ccc2c(c1)nnn2C)c1ccccc1 | -6 | i | 13 | 0 | / | /
CCOC(=O)c1cc(-c2ccco2)nc2c1c(C)nn2CCC#N | -3 | / | 4 | 32* | -48 | -66
Cc1cc(NCCCCO)n2c(nc3ccccc32)c1C#N | -3 | / | 5 | 43* | 47* | 37* | K7 EDANS ctr=>70
COCCN(CCOC)c1cc(C)c(C#N)c2nc3ccccc3n12 | -9 | / | -17 | 39* | 61* | 50* | K7 EDANS ctr=i
O=[N+]([O-])c1ccc(O)c(C=Nc2ccc3nc(-c4ccccc4)[nH]c3c2)c1 | -7 | / | 25 | 65* | 57* | 63*
C#CCn1c(=NC(=O)c2sc3ccccc3c2Cl)sc2cc(S(N)(=O)=O)ccc21 | -2 | i | -23 | 30* | -1 | 2
CN(C)[C@H]1CCN(c2cccc3c2S(=O)(=O)N(C2CC2)CCCO3)C1 | / | / | / | 0 | / | /
COc1ccc([C@H]2OC(=O)C[C@H]2C(=O)N2CCN(C(=O)C3CCCO3)CC2)cc1OC (stereo partly specified) | / | / | / | -1 | / | /
CC[C@]12c3[nH]c4cc(-c5ccco5)ccc4c3CCN1C(=O)[C@@H](CC(=O)NCCCN(C)C)C[C@@H]2C(=O)N1CCN(C(=O)c2ccco2)CC1 | -6 | / | 7 | 84* | 47* | 63*
C[C@H]1[C@@H](C(=O)N2CCCC2)CC(=O)/C(=N/OCc2ccccc2)C[C@@H]1c1ccccc1 | / | / | / | 0 | / | /
Cn1c(=O)c2cc(NC(=O)CCc3cccnc3)ccc2n1Cc1ccc(F)cc1 | -2 | / | / | 13* | 7 | 14*
COCCCNC(=O)C[C@H]1C[C@@]2(C(=O)OC)C(=C[C@H](C(C)C)O[C@@H]2C2CC2)N(Cc2ccco2)C1=O | / | / | / | 1 | / | /
CCOc1ccc(CCNC(=O)COC(=O)c2nccnc2N)cc1OCC | -7 | i | -16 | 30* | 63* | 55*
O=C(Nc1ccc2c(c1)OCCO2)C(c1cc2ccccc2o1)N1CCN(c2ccc(F)cc2)CC1 (stereo unspecified) | 45 | i | / | -1 | / | /
COc1ccc2[nH]c(C)c(C(=O)CN3CCc4cc(OC)c(OC)cc4C3)c2c1 | -6 | i | 1 | 17* | 9 | 8.4*
CCCc1cc(=O)oc2c3c(cc(OCC(=O)NCCCn4ccnc4)c12)OC(C)(C)CC3 | -5 | / | 10 | 17* | -37 | -40
